From PubChem BioAssay (NCATS)
Records with an inconclusive call do not appear. Active and inactive are the calls of the source. The call rests on the fitted dose curve; in most records, active means well fitted inhibition curve with a large enough effect; inconclusive means small, poorly fitted or top-dose-only effect; inactive means flat fitted curve, though single readings scatter.

experiment: qHTS for Inhibitors of Plasmodium falciparum (HB3) proliferation (AID 504318);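 further: 0% = DMSO vehicle and -100% = artemisinin control; nearly all actives have a fitted effect of over 60% in size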; details: P. falciparum HB3 in erythrocytes, SYBR Green DNA, 72 h; series mostly up to 7.21 µM; activity change, negative = inhibition: at the top concentration
In short: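 Erythrocytes infected with P. falciparum line (0.3% parasitemia, 2.5% hematocrit final) incubated with compounds 72 h at 37 °C, 5% CO2; SYBR Green lysis buffer added, fluorescence read next day. Normalized to 0.29 uM artemisinin and DMSO.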

Potency, inactive:
COC(=O)CCCC1=CC2=CC(=O)C(C)(OC(=O)c3cccs3)C(=O)C2=CN1C1CCCC1 (stereo not given), COC(=O)CCCC1=CC2=C(c3ccccc3)C(=O)C(C)(OC(=O)C3CCCC3)C(=O)C2=CN1c1ccccc1 (stereo not given)

Activity change, negative = inhibition, inactive:
CC(CCC(=O)OC[C@H]1O[C@H](C#Cc2ccccc2)C=C[C@H]1Oc1ccc(C)cc1)=NO[C@@H](C)c1cn([C@H](CO)Cc2ccccc2)nn1 -18.2%, COC(=O)CC(Oc1c(C)n(C)c2ccccc2c1=O)c1ccccc1 (stereo not given) -4.73%, C[C@H](ON=C1[C@H]2CCn3c(=O)n(-c4ccccc4)c(=O)n3[C@@H]2[C@H](O)[C@@H]2O[C@H]12)c1cn([C@H](CO)Cc2ccccc2)nn1 -7.4%, CC(=O)OC[C@H]1O[C@@H](ON=CC[C@@H]2C=C[C@@H](OC(C)=O)[C@@H](COC(C)=O)O2)[C@@H](OC(C)=O)[C@@H](OC(C)=O)[C@@H]1OC(C)=O 2.48%, COc1ccc(C(O)C2=CCCC2=O)cc1 (stereo not given) 8.25%, COC(=O)C1=C(C)N(Cc2ccccc2)C(=O)NC1c1cccc(F)c1 (stereo not given) -11.2%, C=CC[C@@H]1C=C(C(=O)OC)N(C(=O)C(F)(F)F)[C@@H](c2ccccc2Br)[C@@H]1C -11.2%, CCOC(=O)C1=CN(CCC=C(C)C)C(=O)NC1c1ccccc1 (stereo not given) -0.57%, C=CCCCN1C(=O)NC(c2ccccc2)C(C(=O)OC)=C1C (stereo not given) -5.68%, CCCCCCCC1=CC2=C(Cl)C(=O)C(C)(OC(C)=O)C(=O)C2=CO1 (stereo not given) -5.09%, COCC=CC1=CC2=CC(=O)C(C)(OC(=O)c3cnc4ccccc4n3)C(=O)C2=CN1Cc1ccc(OC)cc1 (stereo not given) 9.31%, COC(=O)[C@H]1[C@H](CCc2ccccc2)NC(=O)N(Cc2ccccc2)[C@H]1C -1.85%, COC(=O)CC=C[C@@H](C)[C@H](NC(=O)OCC(Cl)(Cl)Cl)c1ccc2ccccc2c1 -10.8%
